Results from ChEMBL document CHEMBL1961873, “Compounds: GSK PKIS; Assays: Nanosyn kinase panel” (2012).

Tests used:
[1] = target: Death-associated protein kinase 1 (Homo sapiens) (UniProt P53355); conditions: at 1 µM;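 note: each value is a mean inhibition figure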
[2] = target: T1, Serine/threonine-protein kinase DCLK2 (Homo sapiens) (UniProt Q8N568); conditions: at 0.1 µM
T1 sequence (whole entry): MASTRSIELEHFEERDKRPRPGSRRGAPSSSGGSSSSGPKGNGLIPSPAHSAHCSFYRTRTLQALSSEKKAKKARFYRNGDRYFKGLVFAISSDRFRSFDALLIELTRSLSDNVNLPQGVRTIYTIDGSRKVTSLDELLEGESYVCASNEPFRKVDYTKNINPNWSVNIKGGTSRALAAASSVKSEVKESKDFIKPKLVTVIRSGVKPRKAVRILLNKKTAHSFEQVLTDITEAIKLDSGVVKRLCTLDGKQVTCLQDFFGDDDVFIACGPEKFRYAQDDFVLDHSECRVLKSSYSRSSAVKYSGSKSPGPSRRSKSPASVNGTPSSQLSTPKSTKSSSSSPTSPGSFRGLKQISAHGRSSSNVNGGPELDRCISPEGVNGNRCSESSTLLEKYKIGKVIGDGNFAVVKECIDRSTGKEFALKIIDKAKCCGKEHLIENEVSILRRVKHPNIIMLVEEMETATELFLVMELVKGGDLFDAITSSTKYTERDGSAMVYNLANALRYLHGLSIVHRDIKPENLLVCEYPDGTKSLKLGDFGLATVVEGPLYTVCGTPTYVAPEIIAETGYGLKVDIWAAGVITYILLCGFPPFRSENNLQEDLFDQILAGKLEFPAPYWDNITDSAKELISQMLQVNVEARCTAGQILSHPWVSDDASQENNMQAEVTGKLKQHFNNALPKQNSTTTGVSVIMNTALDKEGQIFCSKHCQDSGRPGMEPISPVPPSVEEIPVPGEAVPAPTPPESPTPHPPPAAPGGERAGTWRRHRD

[3] = target: T1, Serine/threonine-protein kinase DCLK2 (Homo sapiens); conditions: at 1 µM
[4] = target: MAP kinase-activated protein kinase 2 (Homo sapiens) (UniProt P49137); conditions: at 0.1 µM
Sequence of MAP kinase-activated protein kinase 2 (Homo sapiens) (P49137 whole entry, looked up): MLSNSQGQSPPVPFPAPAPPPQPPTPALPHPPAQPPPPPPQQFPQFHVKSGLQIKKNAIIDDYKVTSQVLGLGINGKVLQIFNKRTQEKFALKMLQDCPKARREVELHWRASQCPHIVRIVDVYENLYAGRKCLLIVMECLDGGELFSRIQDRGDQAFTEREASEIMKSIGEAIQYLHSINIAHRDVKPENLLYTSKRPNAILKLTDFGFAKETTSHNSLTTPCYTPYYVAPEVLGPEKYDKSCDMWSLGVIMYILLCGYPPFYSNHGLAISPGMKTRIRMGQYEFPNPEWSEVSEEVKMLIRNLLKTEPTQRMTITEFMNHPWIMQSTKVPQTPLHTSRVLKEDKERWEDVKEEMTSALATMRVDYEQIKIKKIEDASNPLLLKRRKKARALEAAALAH

[5] = target: MAP kinase-activated protein kinase 2 (Homo sapiens) (UniProt P49137); conditions: at 1 µM
[6] = target: MAP kinase-activated protein kinase 3 (Homo sapiens) (UniProt Q16644); conditions: at 0.1 µM
Sequence of MAP kinase-activated protein kinase 3 (Homo sapiens) (Q16644 whole entry, looked up): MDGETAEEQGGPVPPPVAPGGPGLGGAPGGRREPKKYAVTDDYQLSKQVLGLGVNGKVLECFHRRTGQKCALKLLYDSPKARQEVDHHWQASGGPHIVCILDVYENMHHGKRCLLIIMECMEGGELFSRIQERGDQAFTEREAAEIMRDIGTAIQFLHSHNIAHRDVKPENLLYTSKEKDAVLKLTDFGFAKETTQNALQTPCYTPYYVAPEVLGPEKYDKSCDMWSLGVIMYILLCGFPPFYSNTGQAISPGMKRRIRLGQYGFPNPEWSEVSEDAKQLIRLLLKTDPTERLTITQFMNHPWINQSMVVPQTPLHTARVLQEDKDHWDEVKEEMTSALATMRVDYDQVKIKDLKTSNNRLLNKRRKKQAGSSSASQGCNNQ

[7] = target: MAP kinase-activated protein kinase 3 (Homo sapiens) (UniProt Q16644); conditions: at 1 µM
[8] = target: Serine/threonine-protein kinase MARK1 (Homo sapiens) (UniProt Q9P0L2); conditions: at 0.1 µM
Sequence of Serine/threonine-protein kinase MARK1 (Homo sapiens) (Q9P0L2 whole entry, looked up): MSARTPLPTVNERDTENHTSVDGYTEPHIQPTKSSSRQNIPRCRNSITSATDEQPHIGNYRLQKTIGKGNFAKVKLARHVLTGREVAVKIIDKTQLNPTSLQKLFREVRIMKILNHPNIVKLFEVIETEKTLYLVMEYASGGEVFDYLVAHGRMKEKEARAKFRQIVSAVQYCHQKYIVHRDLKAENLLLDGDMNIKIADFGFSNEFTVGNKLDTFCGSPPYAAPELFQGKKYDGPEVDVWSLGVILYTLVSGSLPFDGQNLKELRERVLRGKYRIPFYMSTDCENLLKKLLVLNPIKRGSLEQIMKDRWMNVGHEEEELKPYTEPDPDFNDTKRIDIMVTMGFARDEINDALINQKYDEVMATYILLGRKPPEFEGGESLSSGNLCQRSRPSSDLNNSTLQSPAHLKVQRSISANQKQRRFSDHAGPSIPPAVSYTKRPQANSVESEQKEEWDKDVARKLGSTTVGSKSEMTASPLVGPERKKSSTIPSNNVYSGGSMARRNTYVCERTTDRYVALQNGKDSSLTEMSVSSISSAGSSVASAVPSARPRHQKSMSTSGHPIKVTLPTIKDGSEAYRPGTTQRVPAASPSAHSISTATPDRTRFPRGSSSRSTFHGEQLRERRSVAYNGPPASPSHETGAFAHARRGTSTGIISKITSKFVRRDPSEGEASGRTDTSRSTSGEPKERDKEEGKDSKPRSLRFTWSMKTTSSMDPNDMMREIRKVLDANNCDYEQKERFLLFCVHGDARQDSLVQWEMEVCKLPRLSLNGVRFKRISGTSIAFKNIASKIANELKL

[9] = target: Serine/threonine-protein kinase MARK1 (Homo sapiens) (UniProt Q9P0L2); conditions: at 1 µM
[10] = target: MAP/microtubule affinity-regulating kinase 3 (Homo sapiens) (UniProt P27448); conditions: at 0.1 µM;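 note: mean percent inhibition of MARK3 kinase activity, measured within the GSK PKIS screening panel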
Sequence of MAP/microtubule affinity-regulating kinase 3 (Homo sapiens) (P27448 whole entry, looked up): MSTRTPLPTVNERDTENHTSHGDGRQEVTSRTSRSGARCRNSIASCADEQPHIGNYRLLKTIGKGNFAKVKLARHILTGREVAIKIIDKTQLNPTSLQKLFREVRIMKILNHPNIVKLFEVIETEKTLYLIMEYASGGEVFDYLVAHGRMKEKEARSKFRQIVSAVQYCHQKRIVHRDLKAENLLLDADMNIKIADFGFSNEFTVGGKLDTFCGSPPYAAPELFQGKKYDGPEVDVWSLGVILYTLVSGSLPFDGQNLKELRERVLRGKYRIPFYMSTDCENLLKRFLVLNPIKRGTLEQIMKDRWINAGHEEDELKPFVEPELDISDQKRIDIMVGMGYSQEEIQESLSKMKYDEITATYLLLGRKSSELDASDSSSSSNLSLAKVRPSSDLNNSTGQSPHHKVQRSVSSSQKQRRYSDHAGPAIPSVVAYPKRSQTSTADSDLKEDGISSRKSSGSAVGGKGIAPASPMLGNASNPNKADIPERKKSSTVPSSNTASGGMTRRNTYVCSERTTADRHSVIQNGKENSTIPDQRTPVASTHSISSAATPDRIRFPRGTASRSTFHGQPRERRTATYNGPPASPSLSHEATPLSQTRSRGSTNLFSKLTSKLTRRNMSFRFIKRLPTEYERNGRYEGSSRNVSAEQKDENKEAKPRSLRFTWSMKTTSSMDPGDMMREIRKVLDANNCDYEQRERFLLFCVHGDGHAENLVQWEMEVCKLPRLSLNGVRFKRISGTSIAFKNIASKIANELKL

Sequence of Death-associated protein kinase 1 (Homo sapiens) (P53355 whole entry, looked up): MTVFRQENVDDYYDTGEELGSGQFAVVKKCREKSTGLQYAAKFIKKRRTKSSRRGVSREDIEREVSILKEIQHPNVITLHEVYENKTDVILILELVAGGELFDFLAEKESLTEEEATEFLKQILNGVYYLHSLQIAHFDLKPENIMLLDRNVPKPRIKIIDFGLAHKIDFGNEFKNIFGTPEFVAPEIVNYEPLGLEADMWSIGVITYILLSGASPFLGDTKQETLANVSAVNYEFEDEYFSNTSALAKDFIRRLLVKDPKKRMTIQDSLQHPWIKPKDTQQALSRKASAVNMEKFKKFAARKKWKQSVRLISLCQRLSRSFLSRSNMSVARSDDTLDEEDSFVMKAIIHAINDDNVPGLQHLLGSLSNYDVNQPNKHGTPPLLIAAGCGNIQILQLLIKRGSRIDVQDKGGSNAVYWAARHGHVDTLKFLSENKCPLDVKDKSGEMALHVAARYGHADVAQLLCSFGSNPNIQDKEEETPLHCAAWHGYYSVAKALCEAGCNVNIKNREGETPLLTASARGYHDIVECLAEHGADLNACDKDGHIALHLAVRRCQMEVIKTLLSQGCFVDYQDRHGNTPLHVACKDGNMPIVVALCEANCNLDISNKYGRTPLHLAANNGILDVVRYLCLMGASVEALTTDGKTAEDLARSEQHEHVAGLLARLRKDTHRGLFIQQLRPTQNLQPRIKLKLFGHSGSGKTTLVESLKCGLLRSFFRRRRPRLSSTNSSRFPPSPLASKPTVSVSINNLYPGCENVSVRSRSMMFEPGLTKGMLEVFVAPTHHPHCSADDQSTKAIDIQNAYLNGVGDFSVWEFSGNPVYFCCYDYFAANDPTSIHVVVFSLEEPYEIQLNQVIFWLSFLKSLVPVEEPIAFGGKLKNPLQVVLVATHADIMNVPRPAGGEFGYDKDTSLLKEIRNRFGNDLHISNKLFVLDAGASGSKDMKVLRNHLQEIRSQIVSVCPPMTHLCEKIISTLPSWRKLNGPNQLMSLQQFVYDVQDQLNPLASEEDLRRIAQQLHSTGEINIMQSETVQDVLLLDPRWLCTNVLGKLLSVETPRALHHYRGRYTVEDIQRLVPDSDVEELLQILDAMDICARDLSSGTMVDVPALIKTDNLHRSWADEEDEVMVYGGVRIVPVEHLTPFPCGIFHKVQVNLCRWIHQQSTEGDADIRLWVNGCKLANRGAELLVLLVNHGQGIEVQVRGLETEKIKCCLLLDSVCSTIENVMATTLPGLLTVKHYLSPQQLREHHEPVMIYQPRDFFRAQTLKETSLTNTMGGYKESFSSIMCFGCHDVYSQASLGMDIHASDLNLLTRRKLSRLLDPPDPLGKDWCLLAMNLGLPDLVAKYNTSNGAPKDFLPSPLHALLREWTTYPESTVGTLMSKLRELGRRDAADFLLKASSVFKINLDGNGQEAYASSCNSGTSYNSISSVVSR

SMILES | inhibition [1] | inhibition [2] | inhibition [3] | inhibition [4] | inhibition [5] | inhibition [6] | inhibition [7] | inhibition [8] | inhibition [9] | inhibition [10]
CCCN1CCC=C(c2ccc(Nc3nc(Nc4ccccc4C(N)=O)c4cc[nH]c4n3)c(C)c2)C1 | 6.22% | -0.54% | 3.15% | 2.63% | 4.94% | 3.15% | 6.16% | 2.76% | 16.1% | 2.37%
Cc1nnc(-c2ccc(C)c(-c3ccc(C(=O)Nc4cccc(C#N)c4)cc3)c2)o1 | 2.66% | 0.99% |  | 1.02% | 0.1% | 5.27% | 16.3% | 1.96% | 4.25% | 2.09%
CC(C)=Cc1cccc2c1/C(=N/Nc1ccc(S(N)(=O)=O)cc1)C(=O)N2 | 10.2% | 0.25% |  | 3.53% | 3.71% | 7.64% | 7.15% | 2.11% | 24.8% | 2.08%
COc1ccc(COc2ccc(Cc3cnc(N)nc3N)cc2OC)cc1 | 9.42% | 0.28% | 8.82% | 2.95% | 3.22% | 6.15% | 7.43% | 2.6% | 0.09% | 4.54%
NS(=O)(=O)c1ccc(N/N=C2\C(=O)Nc3ccc(C(=O)NCCc4c[nH]cn4)cc32)cc1 | 12.4% | 1.45% | 0.59% | 2.48% | 2.03% | 3.95% | 3.57% | 16% | 61.4% | 8.6%
CS(=O)(=O)CCNCc1ccc(-c2ccc3ncnc(Nc4ccc(OCc5ccccc5)c(Cl)c4)c3c2)o1 |  | -1.35% | 3.26% | -3.32% | -3.36% | -5.03% | -4.68% | 0.39% | 1.89% | 0.63%
COc1ccc(-c2nn3ncccc3c2-c2ccnc(Nc3ccc(Cl)c(C(F)(F)F)c3)n2)cc1 | 2.18% | 1.74% |  | 1.23% | 0.64% | 4.41% | 17.4% | 2.21% | 2.97% | -0.96%
COc1cc2ncn(-c3cc(OCc4ccccc4Cl)c(C(N)=O)s3)c2cc1OC |  | -1.31% | 4.65% | -2.81% | -3.53% | -5.38% | -2.78% | 2.4% | 9.28% | 1.85%
CC1=C(C(=O)Nc2ccc3[nH]ncc3c2)C(c2ccc(Cl)c(Cl)c2)CC(=O)N1 (stereo unspecified) | -1.58% |  | 0.32% | 0.89% | -0.26% | 2.5% | 1.83% | 0.33% | 5.92% | 2.97%
Cc1cccc(-c2n[nH]cc2-c2ccc3ncccc3n2)n1 | 0.85% |  | -5.57% | 0.61% | -0.07% | 0.58% | 2.89% | 1% | 1.95% | -0.37%
O=C(Nc1n[nH]c2nc(-c3ccco3)c(Br)cc12)C1CC1 | 4.49% | -0.15% | 1.73% | 1.86% | 1.26% | 2.91% | 3.6% | 2.45% | 2.7% | 4.8%
CCn1c(-c2nonc2N)nc2c(C#CC(C)(C)O)nc(OC[C@@H](N)c3ccccc3)cc21 | -7.69% |  | 1.63% | -3.81% | -3.91% | -6.12% | -7.91% | 0.67% | 19.9% | 3.1%
COc1cccc(-n2ncc3c(N/N=C/c4cccc(F)c4)ncnc32)c1 | -1.39% | -4.3% | 1.59% | -0.12% | 0.02% | 1.02% | 0.04% | 2.19% | 6.35% | 0.17%
CCn1c(-c2nonc2N)nc2c(C#CC(C)(C)O)nc(CN3CCCC3)cc21 | -0.31% | 6.66% | -1.42% | -0.49% | -0.42% | -1.48% | -0.59% | 4.99% | 12% | 4.42%
O=C1Nc2ccc(C(=O)c3ccco3)cc2C1=Cc1cc(Cl)c(O)c(Cl)c1 |  | 1% | 6.57% | 1.24% | 0.24% | 3.31% | 2.14% | 3.54% | 14.2% | 4.74%
O=C1NC(=O)C(c2cccc(Cl)c2)=C1Nc1ccc(O)c(Cl)c1 | 2.13% | -0.44% | -0.92% | 0.03% | 0.04% | -0.58% | 1.59% | 2.1% | 15.6% | 5.22%
COc1cc(C=NNc2ncnc3c2cnn3-c2ccccc2)ccc1O | -5.67% | 1.34% | -4.27% | -1.87% | -2.21% | -3.81% | -2.84% | 2.3% | 8.38% | 3.21%
Nc1ncnc2occ(-c3ccc(NC(=O)Nc4cc(C(F)(F)F)cc(C(F)(F)F)c4)cc3)c12 | 3.18% | 0.95% | 1.34% | 0.92% | 0.1% | 2.58% | 4.92% | 0.83% | -0.19% | 3.3%
COc1cc(C)c(NC(=O)CN(C)C)cc1Nc1nc(Nc2cccc(F)c2C(N)=O)c2cc[nH]c2n1 | 35% | 1.99% |  | 0.89% | 0.73% | 3.1% | 3.56% | -0.37% | 1.38% | -0.27%
COC(=O)Nc1nc2cc(Oc3ccc(NC(=O)Nc4cccc(C(=O)O)c4)cc3)ccc2[nH]1 | 0.01% | -6.21% |  | 0.64% | 0.43% | 0.86% | -0.42% | 0.32% | 3.08% | 1.09%
COc1ccccc1Nc1ncc(-c2ccccc2)o1 | -4.43% | 2.18% | 0.52% | -0.33% | -1.84% | 0.93% | 1.35% | 2.73% | 5.68% | 4.5%
CN1CCC(C(=O)Nc2n[nH]c3nnc(-c4ccccc4)cc23)CC1 | -2.32% | 0.57% | -0.83% | -0.36% | -0.73% | -1.34% | -1.95% | 4.01% | 5.96% | 3.75%
Fc1cccc(COc2ccc(Nc3ncnc4cc(-c5ccc[nH]5)sc34)cc2Cl)c1 | -2.65% | -2.61% |  | -0.38% | -0.64% | 0.31% | -0.26% | 1.53% | 2.14% | -1.42%
NS(=O)(=O)c1cccc(-c2ccc3c(NC(=O)C4CC4)n[nH]c3c2)c1 | 3.03% | 0.34% |  | -1.6% | -1.12% | 2.07% | 2.74% | 0.18% | 4.41% | 2.87%
Nc1nc(-c2ccccn2)c(-c2ccc3ncccc3n2)s1 | 3.99% | 0.14% | -0.77% | 2.05% | 2.02% | 1.5% | 3.66% | 3.28% | 6.18% | 2.5%
Cc1ccc(C(=O)NC2CCCCC2)cc1-c1ccc(C(=O)NCC2CC2)cc1 | 5.32% | 3.45% |  | 0.37% | 0.95% | 1.78% | 4.53% | 1.97% | 0.65% | 3.7%
Cc1cc(O)cc(C)c1/C=C/c1cncc(-c2nn[nH]n2)c1 | 3.95% | -1.23% | -3.21% | 2.39% | 1.49% | 6.11% | 4.25% | 4.55% | 5.09% | 5.87%
CC(=O)Nc1cccc(C#Cc2cncnc2Nc2ccc(OCc3cccc(F)c3)c(Cl)c2)n1 | 7.63% | 5.73% | 7.65% | 2.15% | 2.54% | 5.56% | 5.33% | 1.05% | 1.12% | 0.78%
